Results published in PubChem BioAssay (NCI).
Compounds without any hit were thinned out: in the full panel of roughly 83,000, 20% have a hit.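 Method: cells in 96-well plates; compound added at one concentration; 48 h incubation; percent growth measured; values under 10 scored active.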 Activity calls are given as the source filed them.

What follows are molecules tested on HL-60(TB) leukemia (assay: NCI-60 one-dose screen, 48 h (100 = growth as untreated, 0 = no growth, -100 = all killed)). Details: 10 µM unless noted.

Row | Compound | growth
1 | Cc1cc2c(-c3nc4ccccn4c3Nc3cccc4ccccc34)c(O)c(O)cc2c(O)c1-c1c(C)cc2c(-c3nc4ccccn4c3Nc3cccc4ccccc34)c(O)c(O)cc2c1O | 28.6% (inactive)
2 | COc1cc2cc(Oc3ccc(NC(=O)Nc4ccc(Cl)c(C(F)(F)F)c4)cc3)c(C)nc2cc1OCCN1CCOCC1 | 11% (inactive)
3 | O=[N+]([O-])c1ccc(Sc2ncccn2)c([N+](=O)[O-])c1 | -31.8% (active)
